Experimental data reported in PubChem BioAssay.
Activity calls are given as the source filed them. Unless noted, how the calls were made is not given here.

Legend:
[1] = tested on: Wnt5a (protein binding on small-molecule microarray); experiment: Wnt5a binders on small-molecule microarray, primary screen, biophysical, 635/667 nm fluorescence (AID 1142); details: 635 nm fluorescence, higher = more signal;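 further: fluorescence read at 667 nm with signal to noise per printed feature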
[2] = cell viability in Huh7 cells, primary screen, cytotoxicity control for HCV replication inhibitor project, CellTiter-Glo luminescence, basal, 48 h (AID 1143); details: Huh7 HCV replicon, higher = more signal, called active from +8 up or from −8 down;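 further: Huh7 hepatoma cells carrying a hepatitis C replication reporter with no stimulus; test concentration not given here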
[3] = P. aeruginosa biofilm formation inhibitors, primary screen, PAO1 strain, BacTiter-Glo luminescence, LB-PBS (AID 1144); details: 12 h, higher = more signal
[4] = CREB reporter modulators without forskolin, primary screen, cell-based, PC12, CRE-LacZ reporter, unstimulated (AID 1145); details: no forskolin, luminescence, 4.5 h, higher = more signal, called active from +8 up or from −8 down
[5] = CREB reporter modulators under forskolin, primary screen, cell-based, PC12, CRE-LacZ reporter, forskolin-stimulated (AID 1146); details: luminescence, 4.5 h, higher = more signal, called active from +8 up or from −8 down;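 further: PC12 cells with 6xCRE LacZ reporter stimulated by forskolin 10 µM; beta-galactosidase reporter signal reflecting CREB driven transcription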
[6] = molecular target: Streptavidin (Streptomyces avidinii) (UniProt P22629); experiment: streptavidin binders on small-molecule microarray, primary screen, artefact control for SMM compound annotation, biophysical, 635/667 nm fluorescence (AID 1147); details: streptavidin binding, higher = more signal;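 further: signal reflects streptavidin binding to arrayed compounds as a control protein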
[7] = small-molecule binders of probe aInhba, primary screen, biochemical, small-molecule microarray, 635/667 nm fluorescence (AID 1148); details: higher = more signal;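 further: score merges 667nm spot fluorescence with signal-to-noise for antibody binding to printed compounds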
Torsin-1A (Homo sapiens) [8] = molecular target: Torsin-1A (Homo sapiens) (UniProt O14656); experiment: torsin A binders from cell lysate, primary screen, small-molecule microarray, wild-type, 635/667 nm (AID 1149); details: COS7 hTOR1A-WT lysate, 635 nm fluorescence, higher = more signal
Torsin-1A (Homo sapiens) [9] = molecular target: Torsin-1A (Homo sapiens) (UniProt O14656); experiment: small-molecule binders of mutant TOR1A in lysate, primary screen, cell lysate, small-molecule microarray, COS7 lysate, 635/667 nm fluorescence (AID 1150); details: COS7 hTOR1A mutant lysate, 635 nm fluorescence, higher = more signal;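 further: score pools 667 nm emission and signal to noise measuring lysate protein binding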
[10] = tested on: Sonic hedgehog protein (Shh); experiment: small-molecule binders of Shh protein, primary screen, biochemical, small-molecule microarray, 635/667 nm fluorescence (AID 1151); details: small-molecule microarray binding, 635 nm fluorescence; higher = more signal;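 further: Shh protein binding to compounds spotted on small-molecule microarray slides; score combines spot fluorescence intensity with signal-to-noise across triplicate slides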
[11] = E. coli DRC41 culture turbidity changes, primary screen, E. coli filamentation inducer project, strain DRC41, OD650, 48 h (AID 1152);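 further: E. coli MC1000 strain DRC41 lacking acrAB efflux pump and sulA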; details: E. coli DRC41 (acrAB sulA), higher = more signal, called active from +8 up or from −8 down
[12] = small-molecule binders of probe aLefty1, primary screen, biochemical, small-molecule microarray, 635/667 nm fluorescence (AID 1153); details: higher = more signal;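 further: score merges spot fluorescence with signal-to-noise ratio from the scanned slide images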
[13] = PSAC antagonists in infected red cells, primary screen, cell-based, P. falciparum Indochina, OD700, 1 h (AID 1154); details: P. falciparum Indochina infected RBC osmotic lysis, higher = more signal, called active from +8 up or from −8 down
[14] = PSAC antagonists in infected red cells, primary screen, cell-based, P. falciparum Indochina, OD700, 2 h (AID 1155);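 further: lysis reports solute entry through the parasite surface anion channel PSAC; channel blockers reduce lysis of infected cells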; details: P. falciparum Indochina infected erythrocytes, osmotic lysis OD700; higher = more signal, called active from +8 up or from −8 down
[15] = osmotic lysis modulators in infected erythrocytes, primary screen, PSAC antagonist project, cell-based, P. falciparum Indochina, OD700, 3 h (AID 1156); details: higher = more signal, called active from +8 up or from −8 down
[16] = PSAC antagonists in infected red cells, primary screen, cell-based, P. falciparum Indochina, OD700, 18 h (AID 1157); details: P. falciparum Indochina infected erythrocytes, osmotic lysis OD700, 18 h; higher = more signal, called active from +8 up or from −8 down
[17] = modulators of S6 phosphorylation in cells, primary screen, cell-based, A549, cytoblot, luminescence, serum-stimulated (AID 1158); details: A549 phospho-S6 cytoblot, 5 h, higher = more signal;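 further: serum-stimulated A549 lung adenocarcinoma cells; signal is phosphorylated S6 detected by cytoblot immunostaining with HRP secondary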
[18] = molecular target: NADPH oxidase 2 (Homo sapiens) (UniProt P04839); experiment: NOX2-dependent H2O2 signal modulators, primary screen, NOX inhibitor project, cell-based, HEK293-NOX2, PMA-stimulated, Amplex Red fluorescence (AID 1159); details: 45 min, higher = more signal, called active from +8 up or from −8 down; further: test concentration not given here
[19] = molecular target: NADPH oxidase 4 (Homo sapiens) (UniProt Q9NPH5); experiment: NOX4-dependent H2O2 signal modulators, primary screen, NOX inhibitor project, cell-based, HEK293-NOX4, tetracycline-induced, Amplex Red fluorescence (AID 1160); details: 45 min, higher = more signal, called active from +8 up or from −8 down
[20] = molecular target: NADPH oxidase 5 (Homo sapiens) (UniProt Q96PH1); experiment: NOX5-dependent H2O2 signal modulators, primary screen, NOX inhibitor project, cell-based, HEK293-NOX5, Amplex Red fluorescence (AID 1161); details: HEK293-NOX5, ionomycin, 45 min, higher = more signal
NADPH oxidase 5 (Homo sapiens), sequence (Q96PH1 whole entry, looked up): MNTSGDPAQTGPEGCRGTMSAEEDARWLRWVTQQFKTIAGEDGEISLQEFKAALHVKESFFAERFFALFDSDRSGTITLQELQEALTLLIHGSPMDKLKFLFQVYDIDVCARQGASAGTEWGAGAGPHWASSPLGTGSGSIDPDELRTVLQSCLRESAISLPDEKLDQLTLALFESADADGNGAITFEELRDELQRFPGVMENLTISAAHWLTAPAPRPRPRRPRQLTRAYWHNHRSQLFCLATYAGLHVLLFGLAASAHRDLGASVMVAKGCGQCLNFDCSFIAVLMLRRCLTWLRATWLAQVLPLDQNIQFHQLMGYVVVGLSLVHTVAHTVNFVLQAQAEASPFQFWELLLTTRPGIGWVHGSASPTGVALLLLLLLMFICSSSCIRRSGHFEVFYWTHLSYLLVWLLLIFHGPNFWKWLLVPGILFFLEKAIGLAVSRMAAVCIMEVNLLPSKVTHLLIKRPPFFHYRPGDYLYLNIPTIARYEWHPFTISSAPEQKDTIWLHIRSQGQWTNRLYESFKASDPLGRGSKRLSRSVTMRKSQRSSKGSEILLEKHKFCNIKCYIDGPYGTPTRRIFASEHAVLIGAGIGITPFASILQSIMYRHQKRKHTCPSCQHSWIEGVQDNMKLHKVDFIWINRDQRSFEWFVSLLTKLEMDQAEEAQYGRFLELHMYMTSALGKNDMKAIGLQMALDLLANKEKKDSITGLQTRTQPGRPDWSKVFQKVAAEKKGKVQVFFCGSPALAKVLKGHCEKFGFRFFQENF

Streptavidin (Streptomyces avidinii), sequence (P22629 whole entry, looked up): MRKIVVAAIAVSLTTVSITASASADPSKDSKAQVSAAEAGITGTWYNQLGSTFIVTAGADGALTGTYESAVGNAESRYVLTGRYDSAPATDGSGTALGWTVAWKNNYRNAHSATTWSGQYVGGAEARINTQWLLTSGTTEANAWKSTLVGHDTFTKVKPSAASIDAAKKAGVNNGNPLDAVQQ
NADPH oxidase 4 (Homo sapiens), sequence (Q9NPH5 whole entry, looked up): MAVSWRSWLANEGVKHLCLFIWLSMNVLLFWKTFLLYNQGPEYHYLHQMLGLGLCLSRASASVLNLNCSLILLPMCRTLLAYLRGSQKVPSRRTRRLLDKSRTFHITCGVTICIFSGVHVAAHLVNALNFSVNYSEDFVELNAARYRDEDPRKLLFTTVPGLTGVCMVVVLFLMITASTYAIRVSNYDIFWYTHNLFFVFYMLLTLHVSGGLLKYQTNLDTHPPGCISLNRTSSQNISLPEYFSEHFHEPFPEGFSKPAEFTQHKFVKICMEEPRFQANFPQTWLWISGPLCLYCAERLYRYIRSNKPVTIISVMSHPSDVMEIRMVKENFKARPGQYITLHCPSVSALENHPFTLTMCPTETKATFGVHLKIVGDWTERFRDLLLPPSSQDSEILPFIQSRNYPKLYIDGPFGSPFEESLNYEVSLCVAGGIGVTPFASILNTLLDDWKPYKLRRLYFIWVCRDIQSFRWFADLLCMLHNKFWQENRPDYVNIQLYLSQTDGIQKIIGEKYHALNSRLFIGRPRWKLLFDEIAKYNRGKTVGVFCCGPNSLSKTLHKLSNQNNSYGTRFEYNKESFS
Torsin-1A (Homo sapiens), sequence (O14656 whole entry, looked up): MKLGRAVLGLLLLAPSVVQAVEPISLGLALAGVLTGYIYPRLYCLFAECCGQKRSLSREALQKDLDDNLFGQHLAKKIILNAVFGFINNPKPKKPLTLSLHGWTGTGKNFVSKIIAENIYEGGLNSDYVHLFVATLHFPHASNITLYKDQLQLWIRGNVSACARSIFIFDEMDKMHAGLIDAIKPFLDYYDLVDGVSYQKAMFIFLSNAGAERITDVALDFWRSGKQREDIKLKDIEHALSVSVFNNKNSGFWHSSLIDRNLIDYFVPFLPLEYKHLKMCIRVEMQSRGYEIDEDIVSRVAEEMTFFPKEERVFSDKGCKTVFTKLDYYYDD
NADPH oxidase 2 (Homo sapiens), sequence (P04839 whole entry, looked up): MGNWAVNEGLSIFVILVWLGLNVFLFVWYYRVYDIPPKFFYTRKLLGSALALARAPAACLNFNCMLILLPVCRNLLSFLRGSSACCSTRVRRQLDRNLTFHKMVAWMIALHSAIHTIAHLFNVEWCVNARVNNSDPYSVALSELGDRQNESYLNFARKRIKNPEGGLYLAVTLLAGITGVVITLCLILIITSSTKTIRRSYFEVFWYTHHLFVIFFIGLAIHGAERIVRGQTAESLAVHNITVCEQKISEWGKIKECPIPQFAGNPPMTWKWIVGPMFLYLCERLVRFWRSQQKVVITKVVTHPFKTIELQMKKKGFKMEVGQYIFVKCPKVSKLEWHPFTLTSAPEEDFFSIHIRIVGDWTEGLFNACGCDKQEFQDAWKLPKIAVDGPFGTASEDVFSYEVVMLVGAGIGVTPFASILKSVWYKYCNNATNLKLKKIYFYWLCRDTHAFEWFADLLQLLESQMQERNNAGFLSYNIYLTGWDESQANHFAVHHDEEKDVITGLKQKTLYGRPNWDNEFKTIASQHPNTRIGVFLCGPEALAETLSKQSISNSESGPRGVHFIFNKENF

Row | Compound | composite z-score [1] | z-score [2] | z-score [3] | z-score [4] | z-score [5] | composite z-score [6] | composite z-score [7] | composite z-score (Torsin-1A (Homo sapiens) [8]) | composite z-score (Torsin-1A (Homo sapiens) [9]) | composite z-score [10] | z-score [11] | composite z-score [12] | z-score [13] | z-score [14] | z-score [15] | z-score [16] | z-score [17] | z-score [18] | z-score [19] | z-score [20]
1 | NC(=O)NCC#Cc1ccc2c(c1)[C@]1(C(=O)N2)[C@H](c2ccccc2OCCO)N2[C@H](c3ccccc3)[C@H](c3ccccc3)OC(=O)[C@H]2[C@@H]1C(=O)O | -0.163 | -1.22 (inactive) | -1.19 (inactive) | 0.595 (inactive) | 1.36 (inactive) | 0.333 | 0.121 | -0.689 | 0.28 | 0.028 | 0.851 (inactive) | -0.278 | 1.07 (inactive) | -0.525 (inactive) | -1.78 (inactive) | 0.0482 (inactive) | 0.171 | 2.78 (inactive) | 0.517 (inactive) | -0.123
2 | C=C[C@H]1C(C(=O)OCC)=CC[C@@H](c2ccccc2)N1S(=O)(=O)c1ccc(C)cc1 | 0.197 | -4.68 (inactive) | -0.376 (inactive) | -0.0137 (inactive) | 0.299 (inactive) | 0.767 | 0.13 | 0.683 | 0.508 | 0.056 | -1.11 (inactive) | 0.457 | 7.17 (inactive) | 1.56 (inactive) | 0.43 (inactive) | 0.509 (inactive) | -0.518 | 0.09 (inactive) | -0.613 (inactive) | 0.14
3 | COC(=O)[C@@]1(Cc2ccc(F)cc2)[C@H]2c3cc(C(=O)N(C)C)n(Cc4ccc(OC(F)(F)F)cc4)c3C[C@H]2CN1C(=O)c1ccccc1 | 0.0007 | 0.875 (inactive) | -0.362 (inactive) | 0.397 (inactive) | 0.391 (inactive) | 0.686 | 0.0633 | 0.296 | 0.569 | -0.817 | -1.4 (inactive) | 0.651 | -0.0341 (inactive) | 0.673 (inactive) | -0.0751 (inactive) | 0.692 (inactive) | -0.139 | 0.195 (inactive) | -0.44 (inactive) | 0.205
4 | NCCCCCCNC(=O)[C@@H]1C[C@@H]2C(=O)N[C@@H](CCCCN)C(=O)N2[C@@H]1c1ccc(O)cc1 | 0.0704 | -2.28 (inactive) | -0.611 (inactive) | -1.35 (inactive) | -0.965 (inactive) | -0.865 | 0.033 | 0.822 | 1.03 | 1.62 | 0.264 (inactive) | 0.614 | 1.11 (inactive) | -1.03 (inactive) | -2.05 (inactive) | -1.85 (inactive) | 0.0189 | -1.77 (inactive) | -1.06 (inactive) | -3.51
5 | O=C1C[C@]2(c3ccc([N+](=O)[O-])cc3)C(=O)N(C3CC3)c3cc(CO)ccc3[C@H]2N1CC12CC3CC(CC(C3)C1)C2 | -0.178 | -2.19 (inactive) | 0.332 (inactive) | -0.179 (inactive) | 1.23 (inactive) | -0.368 | -0.0403 | -1.26 | 0.228 | -0.7 | -0.829 (inactive) | 0.599 | 0.617 (inactive) | -0.0621 (inactive) | 0.474 (inactive) | 0.255 (inactive) | 0.204 | 1.36 (inactive) | -1.64 (inactive) | 0.0712
6 | C=CCC(OC(C)=O)[C@@H]1[C@@H](N(Cc2ccc(-c3cccc(C(F)(F)F)c3)o2)C(=O)c2ccc(-c3ccccc3)cc2)c2cc(OCCCO)ccc2N1C(=O)Cc1ccc2ccccc2c1 (stereo not given in full) | -0.276 | -0.165 (inactive) | -0.184 (inactive) | 0.572 (inactive) | 0.368 (inactive) | -0.368 | -0.113 | -1.21 | -1.1 | -0.0629 | -0.75 (inactive) | 0.0451 | 0.702 (inactive) | 0.609 (inactive) | 0.191 (inactive) | 0.532 (inactive) | 0.0285 | -1.34 (inactive) | -1.69 (inactive) | -0.791
7 | COC(=O)c1c(CC[C@@H](CO)NC(=O)N2CCC[C@H]2Cn2cc(C3(O)CCCCC3)nn2)oc(C(C)=O)c1C(=O)OC | -0.0505 | -0.257 (inactive) | -0.156 (inactive) | 0.498 (inactive) | 0.306 (inactive) | 0.429 | -0.0448 | 0.666 | 0.895 | 1.44 | -0.955 (inactive) | -0.101 | 1.35 (inactive) | 0.092 (inactive) | 1.14 (inactive) | 0.163 (inactive) | -0.0302 | -0.645 (inactive) | -0.981 (inactive) | -1.37
8 | C=CCC(OC(C)=O)[C@@H]1[C@@H](N(Cc2cc3ccccc3o2)C(=O)Cc2ccc(F)cc2)c2cc(OCCCO)ccc2N1C(=O)Cc1ccc2ccccc2c1 (stereo not given in full) | -0.314 | -0.327 (inactive) | -0.467 (inactive) | 2.08 (inactive) | 0.926 (inactive) | 0.655 | -0.0963 | -1.16 | -0.337 | 0.0162 | -1.06 (inactive) | 0.051 | 1.23 (inactive) | 0.62 (inactive) | -0.621 (inactive) | 0.184 (inactive) | -0.213 | 0.682 (inactive) | 0.88 (inactive) | 1.86
